Compounds with a hit are over-represented: about 11% of the library has one in this group of screens.
IMPase inh = membrane-permeable compound that blocks inositol monophosphatase. P97697. CHO-M1 cells, IP1 accumulation, HTRF TR-FRET ratio. inhibition (IP1 accumulation), % at 46.1 µM. 120,000 tested, under 10 active. AID 901; active = well fitted curve in the direction sought with a large enough effect in the signal ratio, not every such curve was filed as active; inconclusive = small, poorly fitted or top-dose-only effect, or a change in a side signal; inactive = no such curve, though single readings can be large or run the other way; the % refers to the signal ratio;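 note: cells stimulated with carbachol in lithium chloride buffer; plate controls were DMSO basal wells for no effect and reference inhibitor wells for full effect; higher means more IMPase inhibition seen as more IP1 and lower FRET ratio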
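CHO-M1, 2000 cells/well, cultured 16–30 h; cpd up to 46 uM; carbachol (50 uM solution, stimulation buffer w/ 50 mM LiCl, pH 7.4), 30 min 37C; IP-One TR-FRET, 10 min RT; Ex 320/Em 665, 620; Hill-fit AC50.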
ALDH1A1 block = ALDH1A1 (human) enzyme inhibition | Purified ALDH1A1, NADH fluorescence, propionaldehyde substrate | Potency, µM (top dose mostly 75.3 µM), for the others: at the top dose activity, negative = inhibition, actives largely listed as inhibitors | AID 1030 | 220,000 tested, 7.3% active;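 note: potency is the fitted concentration of half-maximal effect; plate controls were no enzyme wells and a reference inhibitor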
Target sequence (P00352 whole entry, looked up): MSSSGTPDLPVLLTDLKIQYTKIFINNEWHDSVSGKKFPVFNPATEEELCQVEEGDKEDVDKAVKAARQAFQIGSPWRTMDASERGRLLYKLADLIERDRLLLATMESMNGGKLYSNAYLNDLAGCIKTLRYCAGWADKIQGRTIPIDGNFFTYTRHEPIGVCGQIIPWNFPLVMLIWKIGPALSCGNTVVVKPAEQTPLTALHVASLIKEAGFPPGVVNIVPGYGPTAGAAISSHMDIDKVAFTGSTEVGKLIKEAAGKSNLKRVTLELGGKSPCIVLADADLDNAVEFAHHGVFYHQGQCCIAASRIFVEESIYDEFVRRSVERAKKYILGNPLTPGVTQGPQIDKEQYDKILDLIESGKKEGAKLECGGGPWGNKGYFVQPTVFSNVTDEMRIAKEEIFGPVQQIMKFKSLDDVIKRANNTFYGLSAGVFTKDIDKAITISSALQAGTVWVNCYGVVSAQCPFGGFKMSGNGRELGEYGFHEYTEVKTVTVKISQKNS
12-hLO inh = inhibitors of human 12-lipoxygenase (ALOX12). P18054. AID 1452. purified 12-hLO, xylenol orange hydroperoxide absorbance. 150,000 tested, 0.12% active. Potency, µM (top dose mostly 57.1 µM), for the others: at the highest dose activity change, negative = inhibition, hits mostly inhibitors; active = well fitted curve in the direction sought with a large enough effect; inconclusive = small, poorly fitted or top-dose-only effect, or another doubt; inactive = no such curve, though single readings can be large; an effect the other way counts as inactive or inconclusive; note: potency is the fitted concentration of half-maximal effect; nearly all actives have a fitted effect of over 55% in size
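Hydroperoxide output read as Fe(III)-xylenol orange absorbance, 573-to-405 nm ratio, after 30 min reaction with 40 uM arachidonic acid. Enzyme: 150 nM purified human 12hLO, 15 min compound preincubation; 25 mM Hepes pH 7.0, room temperature.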
HPGD block = inhibitors of human 15-hydroxyprostaglandin dehydrogenase (HPGD) | AID 894 | 150,000 tested, 4.3% active | Potency, µM, for inactives: top-dose activity change, negative = inhibition, actives largely listed as inhibitors | purified HPGD, NADH fluorescence kinetic, PGE2 substrate; note: potency is the fitted concentration of half-maximal effect
Target sequence (P15428 whole entry, looked up): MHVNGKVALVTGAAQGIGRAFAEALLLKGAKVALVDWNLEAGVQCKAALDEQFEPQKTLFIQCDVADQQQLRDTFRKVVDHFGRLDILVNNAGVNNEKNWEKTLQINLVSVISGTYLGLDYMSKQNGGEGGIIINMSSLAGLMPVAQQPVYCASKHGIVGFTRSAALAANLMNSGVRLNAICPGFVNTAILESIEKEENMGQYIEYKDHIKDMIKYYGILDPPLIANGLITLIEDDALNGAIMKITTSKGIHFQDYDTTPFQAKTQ
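NADH formation kinetics: reaction with 30 uM PGE2 and 1 mM NAD+ (final), 20 nM enzyme, Tris-HCl pH 8 with Tween 20, after 15 min compound preincubation at room temperature. Fluorescence change, last versus first of five reads.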
PNC assembly inh = perinucleolar compartment assembly inhibition; AID 2417; activity change (PNC), negative = inhibition, % at 10 µM; 140,000 tested, 3.1% active; PC3M PTB-GFP, PNC prevalence imaging, 16 h; active compounds read low;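 active = readout at or below -70, meaning at least 70% loss of cells showing the perinucleolar compartment, a nuclear body marking cancer cells; inconclusive = readout between -30 and a set limit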;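 note: plate controls were DMSO wells for no effect and camptothecin positive control wells for full effect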
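Read-out is percentage of cells bearing a perinucleolar compartment, from automated 20x imaging of fixed, Hoechst-stained PC3M PTB-GFP cells. Cells were seeded 4 h, then exposed 16 h to compound (23 nl of library stock) in duplicate plates.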
IMPase Li cell = membrane-permeable IMPase blocker, potentiated with lithium; CHO-M1 cells, IP1 TR-FRET (IP-One), carbachol + lithium; Potency, µM (highest dose often 59.4 µM), for inactives: at the top dose activity, negative = IMPase inhibition, usual class: inhibitors; AID 1457; 210,000 tested, 0.35% active; active = well fitted curve in the direction sought with a large enough effect; inconclusive = small, poorly fitted or top-dose-only effect, or another doubt; inactive = no such curve, though single readings can be large; an effect the other way counts as inactive or inconclusive;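 note: IP1 builds up when IMPase is blocked and the TR-FRET signal falls; potency is the fitted concentration of half-maximal effect; plate controls were basal vehicle for no effect and high inhibitor control for full effect; nearly all actives have a fitted effect of over 50% in size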
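Test compounds were applied to CHO-M1 cells previously cultured for 16–30 h at 2000 per well. A small lithium amount accompanied them; after 30 min at 37C, IP1 was quantified by TR-FRET.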
Starred values were filed as active, the others as inactive; ? = inconclusive; nt = no result shown; ! = a repeat was not active; [ ] = remark or other dose. Unless noted, calls come from the whole dose curve; as a rule, active = well fitted inhibition curve with a large enough effect (not every such curve was filed as active); inconclusive = small, poorly fitted or top-dose-only effect, or another doubt; inactive = no such curve, though single readings can be large or run the other way. Unless noted, % is set by controls: 0 for no effect and ±100 for the full control effect.

SMILES	IMPase inh	ALDH1A1 block	12-hLO inh	HPGD block	PNC assembly inh	IMPase Li cell
CCN(CC)c1ccc(NC(=S)Nc2ccc(F)cc2)cc1	nt	11µM*	nt	nt	nt	4%
NNC(=O)c1csc(-c2cccc(C(F)(F)F)c2)n1	nt	4.5µM*	nt	nt	nt	-10%
Cc1ccc(CNC(=O)CN2CCCC(C)C2)cc1 (stereo unspecified)	3	-1%	10%	14µM*	4	37%[38.3 µM]
Cc1ccc2nc(NC(=S)NC(=O)c3ccco3)sc2c1	nt	?	-5%	-17%	-27	13µM*
CC(=O)C1=C(C)NC(SCC(=O)c2ccc(F)cc2)=C(C#N)C1CC(C)C (stereo unspecified)	nt	11%	-16%	22µM*	?	-16%
O=C(CSc1nc(-c2ccc(F)cc2)cs1)N1CCN(C(=O)c2ccco2)CC1	-2	14µM*	-15%	?	-10	11%[38.3 µM]
CCOCC(=O)Nc1ccc(Br)c(C)c1	nt	14µM*	nt	nt	nt	-3%
COc1ccc(C/C(C)=N/NC(=O)c2ccc(Cl)cc2)cc1	nt	7.1µM*	nt	nt	nt	4%
CC(NC(=O)c1ccco1)C(=O)OCC(=O)c1ccc(Cl)s1 (stereo unspecified)	nt	?	nt	nt	nt	-15%
Cc1ccc(-c2nnc(N3CCN(C(=O)c4ccco4)CC3)c3ccccc23)cc1	5	14µM*	-4%	-15%	?	12%[38.3 µM]
Cc1cc(C)cc(C(=O)NC(=S)Nc2ccc3c(c2)OCCO3)c1	1	13µM*	-4%	nt	14	nt
CCS(=O)(=O)CCSc1nc2ccccc2o1	6	4%	4%	-7%	-18	22%[38.3 µM]
CCOc1ccccc1NC(=O)COC(=O)CN(C)S(=O)(=O)c1ccc(C)cc1	nt	4%	5%	-17%	0	18%
Cc1ccc(C)c(NS(=O)(=O)c2cc(C(=O)O)ccc2Cl)c1	nt	-4%	-1%	-5%	nt	nt
CCOC(=O)N1CCN(c2cc3[nH]c(=S)[nH]c3cc2F)CC1	-7	?	-4%	?	-91*	24%[38.3 µM]
Cc1ccccc1-c1cc2c(nn1)-c1ccccc1C2=O	8	25µM*	-21%	?	19	21%[38.3 µM]
O=C(N/N=C/c1ccc(N2CCCCC2)o1)c1ccccc1	nt	25µM*	-8%	16µM*	50	10%
Cc1onc(-c2ccccc2Cl)c1C(=O)N[C@H]1C(=O)N2[C@H]1SC(C)(C)[C@H]2C(=O)O	-7[20.6 µM]	0%[20.9 µM]	-3%[25.6 µM]	0%	nt	-9%
O=C(O)C1CCCCN1S(=O)(=O)c1ccccc1 (stereo unspecified)	-4	6%	0%	-6%	-13	22%[38.3 µM]
Cc1ccc(SCC(=O)Nc2cc([N+](=O)[O-])ccc2O)cc1	nt	?	nt	nt	nt	21%
CCOC(=O)c1c(N)nn(C(=O)C(C)C)c1-c1ccccc1	7	1%	1%	-20%	-17	32%[38.3 µM]
N#C/C(C(=O)N1CCCCC1)=C1/N=C(N)c2ccccc21	nt	?	-3%	14µM*	-27	1%
O=C(O)C1CCCNC1 (stereo unspecified)	nt	7%	-2%	4%	-83*	-7%
CC1CCc2sc(C(=O)OCC(=O)NC(C)C)cc2C1 (stereo unspecified)	nt	5%	nt	nt	nt	-10%
CC1CCN(C(=O)c2ccc3c(c2NCCO)C(=O)c2ccccc2C3=O)CC1	?	?	-5%	22µM*	?	30%[38.3 µM]
SMILES	IMPase inh	ALDH1A1 block	12-hLO inh	HPGD block	PNC assembly inh	IMPase Li cell
O=C(COC(=O)Cn1cnc2ccccc21)Nc1cccc(S(=O)(=O)N2CCOCC2)c1	nt	?	nt	nt	nt	2%
O=C(NCCc1ccccc1)c1ccc(-c2ccc(F)cc2)o1	nt	?	nt	nt	nt	-1%
Cc1cccc(/C=N/c2sc3c(c2C#N)CCN(Cc2ccccc2)C3)c1O	nt	?	-3%	-27%	?	5%
CC12CCC(c3c(C(=O)O)nn(-c4ccccc4)c31)C2(C)C (stereo unspecified)	-6	9%	2%	-6%	-127*	-4%[38.3 µM]
CCCCOc1ccc(/C(O)=C2/C(=O)C(=O)N(CCCOC)C2c2ccncc2)cc1 (stereo unspecified)	-25	-5%	-7%	-12%	-16	-17%[38.3 µM]
Cc1ccc(C#CC2C=CC(Oc3ccc4c(c3)OCO4)C(CO)O2)c(C)c1 (stereo unspecified)	nt	0%[13.5 µM]	nt	nt	nt	nt
CCN(CC)C[C@@H]1CCCCN1CC(=O)N1c2ccccc2C(=O)Nc2cccnc21	15	8%	-4%	-2%	nt	17%
COc1ccc(C(=O)Cn2ccsc2=NC(C)=O)cc1	nt	7%	nt	nt	nt	0%
Cc1ccc(/C=C2\SC(N3CCCC3)=NC2=O)cc1	nt	12%	nt	nt	nt	2%
CC(Nc1cc(N2CCCC2)ccc1[N+](=O)[O-])c1ccccc1 (stereo unspecified)	5	?	4%	-26%	48	-5%[38.3 µM]
CN(C1CCCCC1)S(=O)(=O)c1ccc2c(c1)c(=O)c(C(=O)NCCN1CCCC1)cn2C	9	7.9µM*	1%	-10%	?	16%[38.3 µM]
CSC1=C(C#N)C(c2sccc2C)CC(=O)N1 (stereo unspecified)	nt	10µM*	nt	nt	nt	9%
CCOC(=O)CSC1=NC(=O)/C(=C\c2ccc(Cl)cc2)S1	-4	20µM*	-27%	2.2µM*	-19	30%[38.3 µM]
COc1ccc(OCCC(=O)NC2CCCCC2)cc1	nt	-1%	nt	nt	nt	1%
Cc1ccc(NC(=O)CSC(N)=O)cc1Cl	-3	3.5µM*	-13%	-13%	0	2%[38.3 µM]
COc1ccc(NS(=O)(=O)c2ccc(SC)cc2)c(OC)c1	4	8.9µM*	-5%	-11%	?	47%[38.3 µM]
Cc1ccc(Oc2ccc(NC(=O)c3ccco3)cc2)cc1	6	?	-11%	?	12	-1%[38.3 µM]

Screening results as filed in PubChem.
